# HDAC3 inh = HDAC3 deacetylase inhibitors, primary screen, biochemical, fluorescence, cell-free homogeneous. 320,000 tested, 0.15% active. Histone deacetylase 3 (Homo sapiens), O15379. inhibition, % at 8.3 µM. recombinant HDAC3, fluorogenic peptide/trypsin coupled; in the data active = inhibition above about 26%, passing the limit was not always enough
# Target sequence (O15379 whole entry, looked up): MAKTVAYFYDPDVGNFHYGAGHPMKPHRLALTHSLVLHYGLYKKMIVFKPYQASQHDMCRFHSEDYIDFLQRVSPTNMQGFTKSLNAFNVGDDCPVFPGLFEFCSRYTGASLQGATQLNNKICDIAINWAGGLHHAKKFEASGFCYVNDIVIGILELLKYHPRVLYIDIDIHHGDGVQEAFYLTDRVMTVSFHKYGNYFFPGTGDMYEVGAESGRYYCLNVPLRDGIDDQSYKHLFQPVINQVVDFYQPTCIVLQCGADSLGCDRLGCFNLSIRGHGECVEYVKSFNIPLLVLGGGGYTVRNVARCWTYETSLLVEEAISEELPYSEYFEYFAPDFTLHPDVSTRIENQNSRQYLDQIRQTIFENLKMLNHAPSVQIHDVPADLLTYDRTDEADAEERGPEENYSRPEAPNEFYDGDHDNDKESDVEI
# SIRT5 inh = SIRT5 desuccinylase inhibitors, primary screen, biochemical, fluorescence imaging, single point, set 5; NAD-dependent protein deacylase sirtuin-5, mitochondrial (Homo sapiens), Q9NXA8; Purified SirT5, succinyl-peptide AMC, trypsin-coupled fluorescence; inhibition, % at 15 µM; 330,000 tested, 1.1% active; in the data active = inhibition above about 15%
# PDI inh = inhibitors of human PDI, primary screen, biochemical, turbidity, single point, plate reader. AID 588391, 2011. PDI insulin aggregation turbidity, A650, 90 min. inhibition, % at 10 µM. 350,000 tested, 0.052% active;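 active = mean inhibition across replicates of 30% or more, whatever share of single replicates reach that level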
# ERp5 inh = inhibitors of ERp5-driven insulin aggregation, primary screen, biochemical, turbidity, absorbance 650 nm, single point. 90 min. AID 651711, 2012. 350,000 tested, 0.05% active. inhibition, % at 9.99 µM. Protein disulfide-isomerase A6 (Homo sapiens), Q15084;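 active = mean replicate inhibition above about 25%, with every replicate also reaching it, limit read from the data, passing the limit was not always enough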
# ERAP1 inh = human ERAP1 aminopeptidase inhibitors, primary screen, biochemical, single point, plate reader; Endoplasmic reticulum aminopeptidase 1 (Homo sapiens), Q9NZ08; recombinant ERAP1, Leu-AMC fluorescence, 60 min; inhibition, % at 10.7 µM; 340,000 tested, 0.15% active;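 active = mean replicate inhibition of at least 30%, or all replicates individually reaching that 30% level; inactive = mean below 30% and not every replicate reaching it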;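 also: 0% = neutral control wells and 100% = L-leucinethiol positive control wells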
# * hit, by the source's call; · = no result shown; ! = not confirmed by another sample. Shown is part of a subset that was picked to be rich in hits.
SMILES,HDAC3 inh,SIRT5 inh,PDI inh,ERp5 inh,ERAP1 inh
Nn1c(SCCOc2ccc(Cl)cc2)nnc1-c1cccnc1,9,-3,-4,0,47*
COc1ccc(CN(C)C[C@H]2Oc3ccc(NC(=O)Cc4cn(C)c5ccccc45)cc3C(=O)N([C@@H](C)CO)C[C@H]2C)cc1,·,2,·,0,0
Cc1ccc(O)c(C(=O)c2cc(C#N)c(=O)n(-c3c(C)n(C)n(-c4ccccc4)c3=O)c2)c1,4,·,19,·,·
C[C@@H]1CN([C@@H](C)CO)C(=O)Cc2cc(NS(=O)(=O)c3cccs3)ccc2O[C@H]1CN(C)Cc1ccc(C(F)(F)F)cc1,·,16*,·,-2,-1
O=C(Nc1ccc2c(c1)OCO2)N[C@@H]1CC[C@H](CCNC(=O)C2CCOCC2)O[C@@H]1CO,·,3,·,-1,0
C[C@@H]1CN([C@@H](C)CO)C(=O)c2cc(NS(=O)(=O)c3ccccc3)ccc2O[C@@H]1CN(C)CC1CCCCC1,·,25*,·,2,0
CN(C=O)c1ccc(CSc2ccccc2)cc1,·,36*,10,-10,-1
C[C@@H]1CN([C@@H](C)CO)C(=O)c2cc(-c3ccc(C#N)cc3)cnc2O[C@@H]1CN(C)C(=O)Nc1ccc(C(F)(F)F)cc1,·,7,·,-1,3
Cc1ccccc1OCC(=O)Nc1cnn(CCCC(=O)O)c1,-2,17*,-12,6,-6
O=c1[nH][nH]c2c(N=Cc3ccccc3O)ccc(F)c12,·,29*,-5,2,5
CN(C)CC#Cc1ccc([C@@H]2[C@@H](CO)N3CCCCN(C(=O)CN(C)C)C[C@H]23)cc1,·,25*,·,-2,2
O=S(=O)(c1cccs1)N1CCCCN2[C@@H](CO)[C@@H](c3ccc(C4=CCCCC4)cc3)[C@@H]2C1,·,-2,·,-3,5
C[C@@H]1CN([C@H](C)CO)C(=O)c2cc(NC(=O)Nc3ccc(C(F)(F)F)cc3)ccc2O[C@@H]1CN(C)S(=O)(=O)c1ccc(F)cc1,·,7,·,29*,-3
C[C@@H]1CCCCO[C@H](CN(C)S(=O)(=O)c2ccc(Cl)cc2)[C@@H](C)CN([C@H](C)CO)C(=O)c2cc(NC(=O)Cc3ccccc3)ccc2O1,·,6,·,6,2
O=C(C[C@H]1CC[C@@H](NC(=O)C2CCC2)[C@@H](CO)O1)NC1CCCCC1,·,-2,·,3,-1
CC(=O)c1cccc(NC(=O)CCCSc2ccccc2)c1,-2,16*,7,5,-2
COc1ccc(-c2nc3ccccc3nc2-c2ccc(OC)c(OC)c2)cc1OC,-7,3,-7,5,29
O=C(NCc1ccc(F)cc1)c1cccnc1C(=O)O,-4,23*,-1,2,-5
C[C@@H]1CCCCO[C@H](CN(C)C(=O)Nc2ccc(C(F)(F)F)cc2)[C@H](C)CN([C@@H](C)CO)C(=O)c2cc(NC(=O)Nc3ccc4c(c3)OCO4)ccc2O1,·,15*,·,8,-2
Cc1ccc(S(=O)(=O)Nc2ccc3c(c2)C(=O)N([C@H](C)CO)C[C@H](C)[C@@H](CN(C)C(=O)Nc2c(C)noc2C)OCCCC[C@@H](C)O3)cc1,·,-6,·,18,0
C[C@@H]1CCCCO[C@@H](CN(C)C(=O)Nc2ccc3c(c2)OCO3)[C@@H](C)CN([C@H](C)CO)C(=O)c2cc(NC(=O)Nc3ccc4c(c3)OCO4)ccc2O1,·,17*,·,1,1
C[C@@H]1CN([C@@H](C)CO)C(=O)c2cc(NS(=O)(=O)c3ccccc3)ccc2O[C@H]1CN(C)C(=O)Nc1cccc2ccccc12,·,-3,·,-1,0
C[C@@H]1CN([C@H](C)CO)S(=O)(=O)c2ccc(C#Cc3ccc(F)cc3)cc2O[C@H]1CN(C)C(=O)NC1CCCCC1,·,18*,·,-8,1
Cn1c(=O)[nH]c(=O)c2c1nc(Br)n2Cc1ccc(Cl)cc1,·,·,-2,-1,2
COc1ccc(C(CNC(=O)C(CC(C)C)NS(=O)(=O)c2ccc(C)cc2)N2CCOCC2)cc1 (stereo not drawn),-8,22*,1,2,2
SMILES,HDAC3 inh,SIRT5 inh,PDI inh,ERp5 inh,ERAP1 inh
N=C(N)c1ccc(Cl)cc1,-1,-2,-2,1,11
CC(C)Cc1ccc(-c2cc3nc(NCCc4ccc(S(N)(=O)=O)cc4)ccn3n2)cc1,·,20*,5,-1,6
CO[C@@H]1CN(C)C(=O)c2ccc(NC(=O)CC(F)(F)F)cc2OC[C@@H](C)N(C(C)=O)C[C@@H]1C,·,1,·,-4,-3
Cc1nn(C)c(C)c1S(=O)(=O)Nc1ccc2c(c1)OCO2,-4,·,1,·,·
Cc1ccc(C(=O)COC(=O)c2ccc3c(c2)C(=O)N(c2cccc4ncccc24)C3=O)cc1,-1,18*,10,4,8
CO[C@@H](C(=O)N(C)C[C@H]1OCc2ccccc2-c2ccccc2C(=O)N([C@@H](C)CO)C[C@@H]1C)c1ccccc1,·,19*,·,-3,0
CCN1/C(=C/c2ccc3cc(C)ccc3[n+]2CC)Sc2cc(C)c(C)cc21,·,-1,-4,-1,33*
C[C@@H]1CN([C@H](C)CO)C(=O)Cc2cc(NC(=O)Nc3ccccc3)ccc2O[C@@H]1CN(C)C(=O)Nc1ccccc1,·,1,·,3,0
CC(C)(C)S(=O)N1Cc2cc(C(=O)NCc3ccc4c(c3)OCO4)nc(-c3cccc(C#CCC4CCCC4)c3)c2[C@@H]1CCO (stereo partly drawn),·,4,·,2,2
CC1CCC/C(=C\Nc2ccc(C(=O)O)cc2)C1=O (stereo not drawn),2,6,-9,10,0
C[C@@H]1CN([C@H](C)CO)C(=O)c2cccc(NC(=O)NC3CCCCC3)c2O[C@@H]1CN(C)Cc1ccc(Oc2ccccc2)cc1,·,20*,·,20,1
COc1cccc(-c2ccc([C@H]3[C@H](CO)N4C(=O)CN(C(=O)C5CCC5)C[C@@H]34)cc2)c1,·,1,·,-5,-1
O=[N+]([O-])c1cc2cccnc2c2ncccc12,5,-1,0,·,-1
CC1(C)CC(=O)C2=C(C1)OC1=C(C(=O)CC(C)(C)C1)C2c1ccc(O)cc1O,8,·,77*,·,·
C[C@H]1CN([C@@H](C)CO)C(=O)c2cccc(NC(=O)NC3CCCCC3)c2O[C@H]1CN(C)Cc1ccncc1,·,-4,·,-1,-1
O=S(=O)(N[C@@H]1CC[C@H](CCn2cc(Cc3ccccc3)nn2)O[C@@H]1CO)c1ccccc1F,·,1,·,-2,-9
C[C@H](CO)N1C[C@H](C)[C@H](CN(C)S(=O)(=O)c2cccs2)Oc2c(NC(=O)C3CCCCC3)cccc2C1=O,·,17*,·,0,2
Cc1ccc(S(=O)(=O)N(C)C[C@@H]2Oc3ccc(NC(=O)Nc4c(C)noc4C)cc3C(=O)N([C@H](C)CO)C[C@@H]2C)cc1,·,16*,·,-1,-5
O=C(Nc1nccs1)[C@H]1[C@H](CO)[C@H]2Cn3c(cccc3=O)[C@H]2N1C(=O)C1CCC1,·,16*,·,-2,0

# Screening results deposited in PubChem by Broad Institute.
